From PubChem BioAssay (EPA / NIEHS)
The source made the active and inactive calls. How the source made its calls: active means hit-call score of the fitted dose curve at least 0.9, where 1 is the maximum; inactive means score below 0.9.

Tests used:
Settings in all cases: mRNA level, 48 h; actives raise or lower the signal
[1] = read-out: MicroRNA 122 (MIR122), gene 406906; experiment: LTEA_HepaRG_MIR122: Life Technologies and Expression Analysis (LTEA) Assay for MicroRNA 122 (MIR122) using HepaRG (AID 2283516); further: the transcript read is the microRNA miR-122
How it was run: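 Differentiated human HepaRG cells in serum-free induction medium exposed 48 h to 8 half-log concentrations from 100 uM in 0.5% DMSO, duplicate. MIR122 quantified by Fluidigm TaqMan qRT-PCR, normalised to ACTB, GAPDH, POLR2A; fold change fitted bidirectionally versus DMSO.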

[2] = read-out: matrix metalloproteinase-10 (MMP10), MMP10 (gene 4319); experiment: LTEA_HepaRG_MMP10: Life Technologies and Expression Analysis (LTEA) Assay for matrix metalloproteinase-10 (MMP10) using HepaRG (AID 2283517)
How it was run: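 HepaRG, collagen I, ~100,000 cells/well; serum-free induction medium; 48 h exposure, duplicate, 8-pt half-log to 100 uM, 0.5% DMSO. Readout: TaqMan qRT-PCR, normalized to ACTB/GAPDH/POLR2A; bidirectional fit vs DMSO.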

MYC, MYC (gene 4609) = experiment: LTEA_HepaRG_MYC: Life Technologies and Expression Analysis (LTEA) Assay for MYC using HepaRG (AID 2283518)
How it was run: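 Differentiated HepaRG cells exposed 48 h in serum-free induction medium to 8 concentrations (top 100 uM, half-log steps; 0.5% DMSO), duplicate. MYC mRNA measured by Fluidigm qRT-PCR, normalized to ACTB, GAPDH, POLR2A; bidirectional fit versus DMSO.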

[3] = read-out: matrix metalloproteinase-3 (MMP3), MMP3 (gene 4314); experiment: LTEA_HepaRG_MMP3: Life Technologies and Expression Analysis (LTEA) Assay for matrix metalloproteinase-3 (MMP3) using HepaRG (AID 2283519)
How it was run: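 Differentiated human HepaRG cells, plated 48 h on collagen I, were exposed in duplicate for 48 h in serum-free induction medium to eight half-log concentrations up to 100 uM in 0.5% DMSO. MMP3 mRNA was quantified by TaqMan qRT-PCR, normalised to ACTB, GAPDH and POLR2A.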

[4] = read-out: Paternally Expressed 10 (PEG10), PEG10 (gene 23089); experiment: LTEA_HepaRG_PEG10: Life Technologies and Expression Analysis (LTEA) Assay for Paternally Expressed 10 (PEG10) using HepaRG (AID 2283520)
How it was run: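 Differentiated HepaRG cells exposed 48 h in serum-free induction medium to eight half-log concentrations topping at 100 uM, 0.5% DMSO, in duplicate. PEG10 mRNA quantified by TaqMan qRT-PCR, normalized to ACTB, GAPDH and POLR2A; bidirectional fit versus DMSO.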

[5] = read-out: Protein phosphatase 2A (PPP2R4), PTPA (gene 5524); experiment: LTEA_HepaRG_PPP2R4: Life Technologies and Expression Analysis (LTEA) Assay for Protein phosphatase 2A (PPP2R4) using HepaRG (AID 2283522)
How it was run: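 Differentiated human HepaRG cells in serum-free induction medium were exposed 48 h to 8 concentrations (top 100 µM, half-log steps, duplicate) in 0.5% DMSO. PPP2R4 mRNA was measured by TaqMan qRT-PCR, normalised to ACTB, GAPDH and POLR2A, and fitted bidirectionally versus DMSO.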

[6] = read-out: Phosphatase and tensin (PTEN), PTEN (gene 5728); experiment: LTEA_HepaRG_PTEN: Life Technologies and Expression Analysis (LTEA) Assay for Phosphatase and tensin (PTEN) using HepaRG (AID 2283523)
How it was run: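 Differentiated human HepaRG cells, plated 48 h then switched to serum-free induction medium, were exposed in duplicate for 48 h to eight half-log concentrations up to 100 uM in 0.5% DMSO. PTEN mRNA measured by TaqMan qRT-PCR, normalized to ACTB/GAPDH/POLR2A, bidirectional fit versus DMSO.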

[7] = read-out: solute carrier (SLC22A1), SLC22A1 (gene 6580); experiment: LTEA_HepaRG_SLC22A1: Life Technologies and Expression Analysis (LTEA) Assay for solute carrier (SLC22A1) using HepaRG (AID 2283524)
How it was run: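 Human HepaRG cells were plated 48 h, switched to serum-free induction medium, then exposed in duplicate for 48 h to 8-point half-log series from 100 uM in 0.5% DMSO. SLC22A1 mRNA measured by qRT-PCR, normalized to ACTB/GAPDH/POLR2A, fitted bidirectionally versus DMSO.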

[8] = read-out: Pyruvate Dehydrogenase Kinase 4 (PDK4), PDK4 (gene 5166); experiment: LTEA_HepaRG_PDK4: Life Technologies and Expression Analysis (LTEA) Assay for Pyruvate Dehydrogenase Kinase 4 (PDK4) using HepaRG (AID 2283525)
How it was run: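 Differentiated human HepaRG cells, pre-cultured 48 h, were exposed in duplicate for 48 h in serum-free induction medium to eight half-log concentrations up to 100 uM in 0.5% DMSO. PDK4 mRNA was quantified by qRT-PCR, normalized to ACTB, GAPDH and POLR2A, bidirectional fitting versus DMSO.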

[9] = read-out: NAD(P)H dehydrogenase [quinone] 1 (NQO1), NQO1 (gene 1728); experiment: LTEA_HepaRG_NQO1: Life Technologies and Expression Analysis (LTEA) Assay for NAD(P)H dehydrogenase [quinone] 1 (NQO1) using HepaRG (AID 2283526)
How it was run: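 Differentiated human HepaRG cells in serum-free induction medium, dosed in duplicate for 48 h at 8 half-log concentrations up to 100 uM in 0.5% DMSO. NQO1 mRNA by qRT-PCR normalized to ACTB, GAPDH, POLR2A; bidirectional fit versus DMSO baseline.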

[10] = read-out: succinate dehydrogenase complex iron sulfur subunit B (SDHB), SDHB (gene 6390); experiment: LTEA_HepaRG_SDHB: Life Technologies and Expression Analysis (LTEA) Assay for succinate dehydrogenase complex iron sulfur subunit B (SDHB) using HepaRG (AID 2283528)
How it was run: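 HepaRG cells (~100,000/well, plated 48 h) exposed in duplicate for 48 h in serum-free induction medium to 8-point half-log series from 100 uM in 0.5% DMSO; mRNA by qRT-PCR normalised to ACTB, GAPDH, POLR2A; bidirectional fit versus DMSO.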

[11] = read-out: Signal transducer and activator of transcription 3 (Homo sapiens) (UniProt P40763); experiment: LTEA_HepaRG_STAT3: Life Technologies and Expression Analysis (LTEA) Assay for Signal transducer and activator of transcription (STAT3) using HepaRG (AID 2283529)
How it was run: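 Differentiated human HepaRG cells in serum-free induction medium were exposed in duplicate for 48 h to eight half-log concentrations up to 100 uM in 0.5% DMSO. STAT3 mRNA was quantified by TaqMan qRT-PCR, normalized to ACTB, GAPDH and POLR2A, and fitted bidirectionally against DMSO.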

[12] = read-out: solute carrier (SLCO1B1), SLCO1B1 (gene 10599); experiment: LTEA_HepaRG_SLCO1B1: Life Technologies and Expression Analysis (LTEA) Assay for solute carrier (SLCO1B1) using HepaRG (AID 2283530)
How it was run: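 Differentiated human HepaRG cells were exposed for 48 h in serum-free induction medium to eight half-log concentrations, top 100 uM, in 0.5% DMSO. SLCO1B1 mRNA was measured by qRT-PCR, normalized to ACTB, GAPDH and POLR2A, and fitted bidirectionally against DMSO.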

[13] = read-out: sulfotransferase 2A1 (SULT2A1), SULT2A1 (gene 6822); experiment: LTEA_HepaRG_SULT2A1: Life Technologies and Expression Analysis (LTEA) Assay for sulfotransferase 2A1 (SULT2A1) using HepaRG (AID 2283531)
How it was run: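 HepaRG human liver cells, 48 h exposure in serum-free induction medium to 8 half-log concentrations topping at 100 µM (0.5% DMSO), duplicate wells. SULT2A1 mRNA measured by TaqMan qRT-PCR, normalized to ACTB/GAPDH/POLR2A; bidirectional fit against DMSO.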

[14] = read-out: Transforming Growth Factor (TGFA), TGFA (gene 7039); experiment: LTEA_HepaRG_TGFA: Life Technologies and Expression Analysis (LTEA) Assay for Transforming Growth Factor (TGFA) using HepaRG (AID 2283532)
How it was run: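 Differentiated human HepaRG cells, plated 48 h then switched to serum-free induction medium, were exposed in duplicate for 48 h to 8-point half-log series from 100 uM in 0.5% DMSO. TGFA mRNA measured by qRT-PCR, normalized to ACTB/GAPDH/POLR2A, bidirectional fit versus DMSO.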

[15] = read-out: Transforming Growth Factor (TGFB1), TGFB1 (gene 7040); experiment: LTEA_HepaRG_TGFB1: Life Technologies and Expression Analysis (LTEA) Assay for Transforming Growth Factor (TGFB1) Transporter using HepaRG (AID 2283533)
How it was run: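 Differentiated HepaRG cells exposed 48 hr in serum-free induction medium to eight half-log concentrations up to 100 uM (0.5% DMSO), duplicate; TGFB1 mRNA by TaqMan qRT-PCR normalised to ACTB, GAPDH, POLR2A; bidirectional fit against DMSO.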

TIMP1, TIMP1 (gene 7076) = experiment: LTEA_HepaRG_TIMP1: Life Technologies and Expression Analysis (LTEA) Assay for TIMP1 using HepaRG (AID 2283534);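 further: TaqMan qRT-PCR signal normalized to ACTB GAPDH and POLR2A housekeeping genes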
How it was run: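 Differentiated HepaRG cells exposed 48 h in serum-free induction medium, duplicates, eight half-log concentrations from 100 uM in 0.5% DMSO. TIMP1 mRNA by qRT-PCR normalized to ACTB, GAPDH, POLR2A; bidirectional fitting against DMSO.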

[16] = read-out: Tumor necrosis factor receptor 1 (TNFRSF1A), TNFRSF1A (gene 7132); experiment: LTEA_HepaRG_TNFRSF1A: Life Technologies and Expression Analysis (LTEA) Assay for Tumor necrosis factor receptor 1 (TNFRSF1A) using HepaRG (AID 2283535)
How it was run: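 Differentiated HepaRG cells in serum-free induction medium, exposed 48 h in duplicate to 8 half-log concentrations up to 100 uM in 0.5% DMSO. TNFRSF1A mRNA by Fluidigm TaqMan qRT-PCR, normalized to ACTB, GAPDH, POLR2A; bidirectional fit.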

[17] = read-out: Nuclear factor NF-kappa-B p105 subunit (Homo sapiens) (UniProt P19838); experiment: LTEA_HepaRG_NFKB1: Life Technologies and Expression Analysis (LTEA) Assay for Nuclear Factor Kappa B Subunit 1 (NFKB1) using HepaRG (AID 2283521);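 further: TaqMan qRT-PCR transcript normalised to ACTB GAPDH and POLR2A housekeeping genes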
How it was run: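 Differentiated human HepaRG cells in serum-free induction medium with 0.5% DMSO were exposed for 48 h to eight half-log concentrations, top 100 uM, in duplicate. NFKB1 mRNA measured by Fluidigm TaqMan qRT-PCR, normalised to ACTB, GAPDH and POLR2A; bidirectional fit versus DMSO.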

[18] = read-out: Nuclear factor erythroid 2-related factor 2 (Homo sapiens) (UniProt Q16236); experiment: LTEA_HepaRG_NFE2L2: Life Technologies and Expression Analysis (LTEA) Assay for Nuclear factor erythroid 2-related factor 2 (NFE2L2) Transcription Factor using HepaRG (AID 2283527);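 further: TaqMan qRT-PCR transcript level normalised to ACTB GAPDH and POLR2A housekeeping genes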
How it was run: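 Differentiated human HepaRG cells in serum-free induction medium were exposed for 48 h to eight concentrations (top 100 uM, half-log dilutions, 0.5% DMSO), in duplicate. NFE2L2 mRNA was quantified by TaqMan qRT-PCR, normalized to ACTB, GAPDH and POLR2A, with bidirectional fitting versus DMSO.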

Measured: outcome

Chain of Signal transducer and activator of transcription 3 (Homo sapiens) (P40763 whole entry, looked up): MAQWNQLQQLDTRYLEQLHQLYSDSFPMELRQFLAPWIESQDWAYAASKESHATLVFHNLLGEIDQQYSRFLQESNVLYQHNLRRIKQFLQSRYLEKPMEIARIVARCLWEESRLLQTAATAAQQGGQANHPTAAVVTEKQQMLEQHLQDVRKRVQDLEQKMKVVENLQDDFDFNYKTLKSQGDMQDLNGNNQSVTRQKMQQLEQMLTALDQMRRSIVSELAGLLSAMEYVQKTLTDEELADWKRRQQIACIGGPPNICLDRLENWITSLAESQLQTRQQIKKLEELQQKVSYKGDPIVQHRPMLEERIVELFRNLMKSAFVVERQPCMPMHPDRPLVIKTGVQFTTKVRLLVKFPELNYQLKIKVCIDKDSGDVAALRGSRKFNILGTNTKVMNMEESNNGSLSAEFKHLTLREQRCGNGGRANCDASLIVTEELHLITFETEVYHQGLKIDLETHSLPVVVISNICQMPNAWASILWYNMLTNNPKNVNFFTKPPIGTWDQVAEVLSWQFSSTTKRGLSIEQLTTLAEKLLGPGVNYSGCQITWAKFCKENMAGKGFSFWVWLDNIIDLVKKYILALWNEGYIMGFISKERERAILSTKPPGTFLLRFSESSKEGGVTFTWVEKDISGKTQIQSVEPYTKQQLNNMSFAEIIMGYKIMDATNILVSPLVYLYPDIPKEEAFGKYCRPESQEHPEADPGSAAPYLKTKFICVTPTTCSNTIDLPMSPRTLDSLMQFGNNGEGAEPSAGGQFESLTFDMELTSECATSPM
Chain of Nuclear factor erythroid 2-related factor 2 (Homo sapiens) (Q16236 whole entry, looked up): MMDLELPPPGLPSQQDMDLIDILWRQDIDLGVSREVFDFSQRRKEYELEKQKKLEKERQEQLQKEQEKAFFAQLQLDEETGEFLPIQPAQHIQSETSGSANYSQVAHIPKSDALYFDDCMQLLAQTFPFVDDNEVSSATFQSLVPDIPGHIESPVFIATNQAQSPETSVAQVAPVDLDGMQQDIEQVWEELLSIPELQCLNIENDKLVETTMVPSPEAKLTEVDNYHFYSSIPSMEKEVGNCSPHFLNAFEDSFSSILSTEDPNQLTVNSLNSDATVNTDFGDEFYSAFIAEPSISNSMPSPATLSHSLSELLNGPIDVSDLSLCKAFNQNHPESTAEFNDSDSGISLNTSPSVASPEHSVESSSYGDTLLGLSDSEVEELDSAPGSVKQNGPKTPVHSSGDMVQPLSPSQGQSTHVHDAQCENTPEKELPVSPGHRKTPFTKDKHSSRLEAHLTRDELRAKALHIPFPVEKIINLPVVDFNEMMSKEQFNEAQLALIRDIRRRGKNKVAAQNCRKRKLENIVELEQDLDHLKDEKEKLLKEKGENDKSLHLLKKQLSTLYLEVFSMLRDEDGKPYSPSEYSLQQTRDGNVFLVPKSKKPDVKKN
Chain of Nuclear factor NF-kappa-B p105 subunit (Homo sapiens) (P19838 whole entry, looked up): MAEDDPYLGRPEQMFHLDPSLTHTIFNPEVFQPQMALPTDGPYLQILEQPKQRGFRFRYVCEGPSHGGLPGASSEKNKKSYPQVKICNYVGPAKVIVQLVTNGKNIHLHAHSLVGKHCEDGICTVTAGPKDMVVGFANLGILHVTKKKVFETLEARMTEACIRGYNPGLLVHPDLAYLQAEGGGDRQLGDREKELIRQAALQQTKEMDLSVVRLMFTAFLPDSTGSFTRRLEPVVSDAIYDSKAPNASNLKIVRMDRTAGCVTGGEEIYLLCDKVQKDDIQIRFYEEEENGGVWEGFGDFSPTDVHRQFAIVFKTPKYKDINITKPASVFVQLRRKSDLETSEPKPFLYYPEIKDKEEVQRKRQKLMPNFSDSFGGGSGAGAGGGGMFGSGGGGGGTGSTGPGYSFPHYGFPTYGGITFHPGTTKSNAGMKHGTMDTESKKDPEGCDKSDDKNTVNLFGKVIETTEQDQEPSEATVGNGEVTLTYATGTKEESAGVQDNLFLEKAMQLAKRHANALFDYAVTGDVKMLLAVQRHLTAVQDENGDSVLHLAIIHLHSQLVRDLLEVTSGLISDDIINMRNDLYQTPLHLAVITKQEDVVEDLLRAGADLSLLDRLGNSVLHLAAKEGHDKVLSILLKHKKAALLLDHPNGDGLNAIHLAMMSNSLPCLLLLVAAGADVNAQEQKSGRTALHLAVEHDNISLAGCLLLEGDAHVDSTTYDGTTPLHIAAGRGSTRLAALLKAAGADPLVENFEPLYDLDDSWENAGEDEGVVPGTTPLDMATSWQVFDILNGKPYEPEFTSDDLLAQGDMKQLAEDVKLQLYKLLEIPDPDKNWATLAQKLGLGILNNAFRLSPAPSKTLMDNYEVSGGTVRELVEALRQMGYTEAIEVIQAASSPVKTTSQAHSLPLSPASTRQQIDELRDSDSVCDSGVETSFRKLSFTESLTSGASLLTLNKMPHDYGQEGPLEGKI

CC(COCC(C)OC(=O)c1ccccc1)OC(=O)c1ccccc1 (configuration not stated)
not listed: [17] | [18]
inactive: all other assays above

Oc1ccc(O)cc1
not listed: [1]
inactive: all other assays above
